# Columns and labels:
# Assay in all cases: PBM; 200 nM protein, PBS
# Settings in all cases: dsDNA, one strand shown
# HOXB9 [1] = target: HOXB9 (Homo sapiens, UniProt P17482 171-250, T197M)
# HOXB9 [2] = target: HOXB9 (Homo sapiens, UniProt P17482 171-250)
# HOXB9 [3] = target: HOXB9 (Homo sapiens, UniProt P17482 171-250, R186Q)
# HOXA2 [4] = target: HOXA2 (Homo sapiens, UniProt O43364 129-215, R185T)
# HOXA2 [5] = target: HOXA2 (Homo sapiens, UniProt O43364 129-215, R185K)
# HOXA2 [6] = target: HOXA2 (Homo sapiens, UniProt O43364 129-215, Y150S)
# HOXA2 [7] = target: HOXA2 (Homo sapiens, UniProt O43364 129-215)
# PITX2 = PITX2 (Homo sapiens, UniProt Q99697 72-157)
# NKX3-2 [8] = target: NKX3-2 (Homo sapiens, UniProt P78367 192-278, P234S)
# NKX3-2 [9] = target: NKX3-2 (Homo sapiens, UniProt P78367 192-278)
# SIX6 = target: T1, SIX6 (Homo sapiens, UniProt O95475 114-200, L167I)
# T1 sequence: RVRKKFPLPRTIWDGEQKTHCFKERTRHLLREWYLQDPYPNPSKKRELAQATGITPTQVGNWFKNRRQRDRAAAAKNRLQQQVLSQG
# Sequence of HOXB9 (Homo sapiens, UniProt P17482 171-250, T197M) (P17482 171-250 T197M): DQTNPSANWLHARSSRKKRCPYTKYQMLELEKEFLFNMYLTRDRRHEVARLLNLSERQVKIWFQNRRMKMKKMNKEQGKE
# Sequence of HOXB9 (Homo sapiens, UniProt P17482 171-250) (P17482 171-250): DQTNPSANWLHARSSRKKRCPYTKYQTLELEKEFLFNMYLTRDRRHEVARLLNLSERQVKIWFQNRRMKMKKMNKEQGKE
# Sequence of HOXB9 (Homo sapiens, UniProt P17482 171-250, R186Q) (P17482 171-250 R186Q): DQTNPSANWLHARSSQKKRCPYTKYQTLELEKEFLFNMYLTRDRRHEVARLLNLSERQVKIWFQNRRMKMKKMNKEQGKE
# Sequence of HOXA2 (Homo sapiens, UniProt O43364 129-215, Y150S) (O43364 129-215 Y150S): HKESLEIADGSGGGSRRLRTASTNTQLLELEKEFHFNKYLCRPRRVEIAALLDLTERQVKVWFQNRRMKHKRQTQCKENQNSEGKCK
# Sequence of HOXA2 (Homo sapiens, UniProt O43364 129-215, R185K) (O43364 129-215 R185K): as the sequence (O43364 129-215 Y150S) above, with S22Y, R57K counted along it
# Sequence of HOXA2 (Homo sapiens, UniProt O43364 129-215, R185T) (O43364 129-215 R185T): as the sequence (O43364 129-215 Y150S) above, with S22Y, R57T counted along it
# Sequence of NKX3-2 (Homo sapiens, UniProt P78367 192-278) (P78367 192-278): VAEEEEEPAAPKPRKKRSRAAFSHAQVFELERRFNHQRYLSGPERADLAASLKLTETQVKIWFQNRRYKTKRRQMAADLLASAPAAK
# Sequence of HOXA2 (Homo sapiens, UniProt O43364 129-215) (O43364 129-215): as the sequence (O43364 129-215 Y150S) above, with S22Y counted along it
# Sequence of NKX3-2 (Homo sapiens, UniProt P78367 192-278, P234S) (P78367 192-278 P234S): as the sequence (P78367 192-278) above, with P43S counted along it
sequence,measurement,setting,value
GGAACCCC,binding signal,HOXB9 [1],"8.42 upbm affinity estimate (log intensity, higher = more binding, comparable within an allelic series)"
same,binding signal,HOXB9 [2],"8.48 upbm affinity estimate (log intensity, higher = more binding, comparable within an allelic series)"
same,binding signal,HOXB9 [3],"8.46 upbm affinity estimate (log intensity, higher = more binding, comparable within an allelic series)"
GAACCGGC,binding signal,HOXB9 [1],"8.52 upbm affinity estimate (log intensity, higher = more binding, comparable within an allelic series)"
same,binding signal,HOXA2 [4],"7.08 upbm affinity estimate (log intensity, higher = more binding, comparable within an allelic series)"
same,binding signal,HOXB9 [2],"8.43 upbm affinity estimate (log intensity, higher = more binding, comparable within an allelic series)"
same,binding signal,HOXA2 [5],"10.2 upbm affinity estimate (log intensity, higher = more binding, comparable within an allelic series)"
same,binding signal,HOXB9 [3],"8.48 upbm affinity estimate (log intensity, higher = more binding, comparable within an allelic series)"
same,binding signal,HOXA2 [6],"10.4 upbm affinity estimate (log intensity, higher = more binding, comparable within an allelic series)"
same,binding signal,HOXA2 [7],"7.09 upbm affinity estimate (log intensity, higher = more binding, comparable within an allelic series)"
CCTGCGGC,binding signal,HOXB9 [1],"8.26 upbm affinity estimate (log intensity, higher = more binding, comparable within an allelic series)"
same,binding signal,HOXB9 [2],"8.14 upbm affinity estimate (log intensity, higher = more binding, comparable within an allelic series)"
same,binding signal,HOXB9 [3],"8.19 upbm affinity estimate (log intensity, higher = more binding, comparable within an allelic series)"
CAGGGGCC,binding signal,HOXB9 [1],"8.21 upbm affinity estimate (log intensity, higher = more binding, comparable within an allelic series)"
same,binding signal,HOXB9 [2],"8.25 upbm affinity estimate (log intensity, higher = more binding, comparable within an allelic series)"
same,binding signal,HOXB9 [3],"8.25 upbm affinity estimate (log intensity, higher = more binding, comparable within an allelic series)"
CCTATAAG,binding signal,HOXB9 [1],"9.17 upbm affinity estimate (log intensity, higher = more binding, comparable within an allelic series)"
same,binding signal,HOXB9 [2],"9.71 upbm affinity estimate (log intensity, higher = more binding, comparable within an allelic series)"
CTTGGCGC,binding signal,HOXB9 [1],"8.47 upbm affinity estimate (log intensity, higher = more binding, comparable within an allelic series)"
same,binding signal,HOXB9 [2],"8.24 upbm affinity estimate (log intensity, higher = more binding, comparable within an allelic series)"
same,binding signal,PITX2,"7.94 upbm affinity estimate (log intensity, higher = more binding, comparable within an allelic series)"
same,binding signal,HOXB9 [3],"8.21 upbm affinity estimate (log intensity, higher = more binding, comparable within an allelic series)"
AAGCCACC,binding signal,HOXB9 [1],"8.58 upbm affinity estimate (log intensity, higher = more binding, comparable within an allelic series)"
same,binding signal,HOXB9 [2],"8.55 upbm affinity estimate (log intensity, higher = more binding, comparable within an allelic series)"
same,binding signal,HOXB9 [3],"8.63 upbm affinity estimate (log intensity, higher = more binding, comparable within an allelic series)"
GTCCGGCA,binding signal,HOXB9 [1],"8.68 upbm affinity estimate (log intensity, higher = more binding, comparable within an allelic series)"
same,binding signal,HOXB9 [2],"8.51 upbm affinity estimate (log intensity, higher = more binding, comparable within an allelic series)"
same,binding signal,HOXB9 [3],"8.52 upbm affinity estimate (log intensity, higher = more binding, comparable within an allelic series)"
ACACCCAG,binding signal,HOXB9 [1],"8.69 upbm affinity estimate (log intensity, higher = more binding, comparable within an allelic series)"
same,binding signal,HOXB9 [2],"8.47 upbm affinity estimate (log intensity, higher = more binding, comparable within an allelic series)"
same,binding signal,HOXB9 [3],"8.52 upbm affinity estimate (log intensity, higher = more binding, comparable within an allelic series)"
CAATCAAC,binding signal,HOXB9 [1],"9.17 upbm affinity estimate (log intensity, higher = more binding, comparable within an allelic series)"
same,binding signal,HOXB9 [2],"9.95 upbm affinity estimate (log intensity, higher = more binding, comparable within an allelic series)"
same,binding signal,HOXB9 [3],"9.93 upbm affinity estimate (log intensity, higher = more binding, comparable within an allelic series)"
CCAGACCG,binding signal,HOXB9 [1],"8.54 upbm affinity estimate (log intensity, higher = more binding, comparable within an allelic series)"
same,binding signal,HOXB9 [2],"8.51 upbm affinity estimate (log intensity, higher = more binding, comparable within an allelic series)"
same,binding signal,HOXB9 [3],"8.43 upbm affinity estimate (log intensity, higher = more binding, comparable within an allelic series)"
CGCCGGGA,binding signal,HOXB9 [1],"8.5 upbm affinity estimate (log intensity, higher = more binding, comparable within an allelic series)"
same,binding signal,HOXB9 [2],"8.44 upbm affinity estimate (log intensity, higher = more binding, comparable within an allelic series)"
same,binding signal,HOXB9 [3],"8.47 upbm affinity estimate (log intensity, higher = more binding, comparable within an allelic series)"
same,binding signal,NKX3-2 [8],"10.5 upbm affinity estimate (log intensity, higher = more binding, comparable within an allelic series)"
same,binding signal,NKX3-2 [9],"10.5 upbm affinity estimate (log intensity, higher = more binding, comparable within an allelic series)"
CGTGGACC,binding signal,HOXB9 [1],"8.66 upbm affinity estimate (log intensity, higher = more binding, comparable within an allelic series)"
same,binding signal,HOXB9 [2],"8.61 upbm affinity estimate (log intensity, higher = more binding, comparable within an allelic series)"
same,binding signal,HOXB9 [3],"8.63 upbm affinity estimate (log intensity, higher = more binding, comparable within an allelic series)"
GCGGGTGA,binding signal,HOXB9 [1],"8.59 upbm affinity estimate (log intensity, higher = more binding, comparable within an allelic series)"
same,binding signal,HOXB9 [2],"8.45 upbm affinity estimate (log intensity, higher = more binding, comparable within an allelic series)"
same,binding signal,HOXB9 [3],"8.62 upbm affinity estimate (log intensity, higher = more binding, comparable within an allelic series)"
CGTAGGCC,binding signal,HOXB9 [1],"8.47 upbm affinity estimate (log intensity, higher = more binding, comparable within an allelic series)"
same,binding signal,HOXB9 [2],"8.61 upbm affinity estimate (log intensity, higher = more binding, comparable within an allelic series)"
same,binding signal,HOXB9 [3],"8.63 upbm affinity estimate (log intensity, higher = more binding, comparable within an allelic series)"
ATGGTGTC,binding signal,SIX6,"9.97 upbm affinity estimate (log intensity, higher = more binding, comparable within an allelic series)"
GGCTCCGA,binding signal,HOXB9 [1],"8.49 upbm affinity estimate (log intensity, higher = more binding, comparable within an allelic series)"
same,binding signal,HOXB9 [2],"8.4 upbm affinity estimate (log intensity, higher = more binding, comparable within an allelic series)"
same,binding signal,HOXB9 [3],"8.41 upbm affinity estimate (log intensity, higher = more binding, comparable within an allelic series)"
GCCGCAGA,binding signal,HOXB9 [1],"8.65 upbm affinity estimate (log intensity, higher = more binding, comparable within an allelic series)"
same,binding signal,HOXB9 [2],"8.62 upbm affinity estimate (log intensity, higher = more binding, comparable within an allelic series)"
same,binding signal,HOXB9 [3],"8.62 upbm affinity estimate (log intensity, higher = more binding, comparable within an allelic series)"
GGCGCAGA,binding signal,HOXB9 [1],"8.52 upbm affinity estimate (log intensity, higher = more binding, comparable within an allelic series)"
same,binding signal,HOXB9 [2],"8.62 upbm affinity estimate (log intensity, higher = more binding, comparable within an allelic series)"
same,binding signal,HOXB9 [3],"8.63 upbm affinity estimate (log intensity, higher = more binding, comparable within an allelic series)"
CCCGCGAG,binding signal,HOXB9 [1],"8.58 upbm affinity estimate (log intensity, higher = more binding, comparable within an allelic series)"
same,binding signal,HOXB9 [2],"8.45 upbm affinity estimate (log intensity, higher = more binding, comparable within an allelic series)"
same,binding signal,HOXB9 [3],"8.39 upbm affinity estimate (log intensity, higher = more binding, comparable within an allelic series)"
